A selection: hits, their analogues and other compounds. The true share with any hit is near 17%.
TGFb SMAD3 inh = inhibitors of TGF-b signaling; Potency, µM (highest dose often 46.1 µM), hits mostly inhibitors; 410,000 tested, 1.2% active; HepG2 CAGA-GFP TGF-b/SMAD3 reporter, GFP fluorescence, 18 h; TGF-beta stimulated, 500 pg/mL final; also: nearly all actives have a fitted effect of over 65% in size
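HEPG2 CAGA-GFP cells (1000/well, DMEM with 1% FBS) were pre-incubated 2 h at 37 degrees C, given compound by pin tool, then stimulated with TGF-beta at 500 pg/mL final for 18 h before per-cell GFP fluorescence imaging.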
HepG2 viability = HepG2 cytotoxicity, counter-screen for TGF-b inhibitors; HepG2 CAGA-GFP viability, ATP luminescence, 18 h; Potency, µM (top dose mostly 46.1 µM), actives largely listed as cytotoxic; 410,000 tested, 0.76% active
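HepG2 CAGA-GFP cells (1000/well, DMEM with 1% FBS) received compound, then TGF-beta at 500 pg/mL final, and were incubated 18 hours at 37 degrees C. Viability was read by CellTiter-Glo luminescence. Media-only wells were set as complete cell-killing and DMSO as no toxicity.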
HT1080NT lethal = kills 2HG-producing HT-1080-NT fibrosarcoma cells | HT-1080-NT fibrosarcoma viability, CellTiter-Glo ATP luminescence, 48 h | Potency, µM (series often up to 46.1 µM), most hits filed as cytotoxic | 360,000 tested, 1.6% active;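 also: NT is the 2HG producing partner of a matched IDH1 knockdown line; nearly all actives have a fitted effect of over 55% in size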
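A 48-hour cytotoxicity screen used HT-1080-NT cells plated 2 hours before compound delivery. ATP-based CellTiter-Glo luminescence measured viability, normalized to DMSO and no-cell controls.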
TDP1 cell noCPT = qHTS for Inhibitors of human tyrosyl-DNA phosphodiesterase 1 (TDP1): qHTS in cells in absence of CPT. DT40 Tdp1-/- hTDP1 cells, no CPT, ATP luminescence, 48 h. Potency, µM (doses to about 46.2 µM), actives largely listed as inhibitors. 420,000 tested, 15% active; also: nearly all actives have a fitted effect of over 55% in size
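Camptothecin absent (DMSO only). Human TDP1-complemented DT40 knockout cells, 400 cells/well, 37 °C for minimum 48 hr; ATP measured via CellTiter-Glo, 30 min dark incubation, luminescence.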
HT1080 IDH1KD tx = kills HT-1080 cells with IDH1 knockdown. HT-1080 IDH1 knockdown viability, ATP luminescence, 48 h. Potency, µM (top dose mostly 46.1 µM), usual class: cytotoxic. 360,000 tested, 2% active
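Viability of IDH1-knockdown HT-1080 fibrosarcoma cells was assessed by CellTiter-Glo after 48 h at 37 °C with titrated compound; concentration-effect curves were classified by fit quality and response size.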
DT40 TDP1 CPT = growth inhibition of DT40 Tdp1-/-;hTDP1 cells with camptothecin (screen for TDP1 inhibitors) | chicken DT40 Tdp1-/-;hTDP1 cells + 20 nM CPT, ATP luminescence, 48 h | Potency, µM (top dose mostly 46.2 µM), hits mostly inhibitors | 420,000 tested, 12% active | AID 686979; also: nearly all actives have a fitted effect of over 55% in size
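Chicken DT40 Tdp1-/- cells complemented with human TDP1, 400 cells/well, exposed to compounds plus 20 nM camptothecin for at least 48 h at 37 C; viability read as ATP content by CellTiter-Glo luminescence.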
Hits are given with their value; - = inactive; ? = inconclusive; . = not tested or not shown; [ ] = remark or other dose. Calls follow the shape of the dose curve; as a rule, active = well fitted curve in the direction sought with a large enough effect; inconclusive = small, poorly fitted or top-dose-only effect, or another doubt; inactive = no such curve, though single readings can be large; an effect the other way counts as inactive or inconclusive.

SMILES | TGFb SMAD3 inh | HepG2 viability | HT1080NT lethal | TDP1 cell noCPT | HT1080 IDH1KD tx | DT40 TDP1 CPT
CCOC(=O)c1[nH]c2cc3c(cc2c1NC(=O)CN1CCc2ccccc2C1)OCO3 | - | - | - | 11.6µM | - | 16.4µM
Cc1ccccc1-c1nnc(SCC(=O)Nc2cccnc2Cl)o1 | - | - | 18.4µM | 16.4µM | 23.1µM | 13µM
Cc1nn(-c2ccccc2)c2c1C(c1ccc(Br)s1)C(C#N)=C(N)O2 (stereo unspecified) | - | - | - | 12µM | - | ?
COc1cc(-c2nnc(SCC(=O)c3ccc(C)cc3)o2)cc(OC)c1OC | - | - | - | 23.1µM | ? | ?
CCOC(=O)Nc1ccc2c(c1)N(C(=O)CCN1CCOCC1)c1ccccc1S2 | - | - | - | - | - | ?
FC(F)(F)c1cc(-c2cccc(Br)c2)nc2ncnn12 | - | - | . | - | . | -
COCC(=O)Nc1cc(C(=O)N2CC3CC4CC(C3)CC2C4)c2c(c1)nc(-c1ccncc1)n2C | . | . | . | ? | . | -[9.04 µM]
S=C(NC1CCCCC1)N1CCc2ccccc2C1 | ? | - | - | ? | ? | ?
CCc1ccc(OCCn2c(C3CC(=O)N(Cc4ccc(F)cc4)C3)nc3ccccc32)cc1 (stereo unspecified) | ? | - | . | 12µM | . | 21µM
CCOc1ccc(NC(=O)CSc2cn(CC(=O)N3CCCCCC3)c3ccccc23)cc1 | ? | - | . | ? | . | 23.1µM
CC(=O)Nc1ccc(S(=O)(=O)NCCC(=O)OCc2ccccc2F)cc1 | - | - | -[9.24 µM] | - | - | -
CCCS(=O)(=O)c1nc(S(=O)(=O)c2ccc(C)cc2)c(NCCCOC(C)C)s1 | . | - | . | 16µM | . | ?
CC[C@]1(c2ccccc2)C(=O)N(C(=O)OC)N1C(=O)OC | ? | - | - | 16.4µM | - | 20.6µM
O=C(CCc1nc2ccccc2c(=O)[nH]1)NNC(=O)c1cccc(Cl)c1 | - | - | - | - | - | -
COc1ccc(CC(=O)Nc2nc(-c3ccc(F)c(F)c3)cs2)cc1 | ? | - | 18µM | 16µM | ? | 21µM
CCc1ccc(NC(=O)CSc2nc3c(oc4ccccc43)c(=O)n2-c2cccc(C)c2)cc1 | - | - | . | ? | . | ?
COc1ccccc1CN(C)C(=O)c1cccc(S(=O)(=O)N2CCCc3ccccc32)c1 | - | - | - | 12µM | - | ?
COc1ccc(N2CCN(S(=O)(=O)CCNC(=O)C3CC3)CC2)cc1 | - | - | - | - | - | -
COc1ccccc1CCNC(=O)Cc1c(C)c2cc3c(C)coc3cc2oc1=O | - | - | . | ? | . | ?
COc1ccc(-c2cn3c(n2)sc2cc(C(=O)NCCCN4CCN(C)CC4)ccc23)cc1 | - | - | . | 1.3µM | . | 1.2µM
CCC1CSC(Nc2ccc(C(=O)/C=C/c3cccc(C)c3)cc2)=N1 (stereo unspecified) | 18µM | - | ? | 15µM | ? | 16µM
NC(=O)CCn1ccc2ccccc21 | - | - | - | - | - | -
Cc1cccc(Cn2c(SCc3ccc(C(=O)NC4CCCC4)cc3)nc3ccncc32)c1 | ? | - | . | ? | . | ?
Cc1cccc(CNC(=O)c2sc3ncnc(N(C)C4CCCCC4)c3c2C)c1 | ? | - | . | 20.6µM | . | 18.4µM
O=C(Nc1ccc(C(=O)OCc2cc(=O)n3nc(C4CC4)sc3n2)cc1)c1cccc(F)c1 | - | - | . | ? | . | -
SMILES | TGFb SMAD3 inh | HepG2 viability | HT1080NT lethal | TDP1 cell noCPT | HT1080 IDH1KD tx | DT40 TDP1 CPT
CC(C)(C)C(=O)Nc1cc(S(=O)(=O)N2CCCCC2)ccc1N1CCCCC1 | ? | - | ? | 23µM | ? | 16µM
O=C(/C=C/c1ccccc1)N1CCN(c2cccc(Cl)n2)CC1 | - | - | - | - | - | -
COc1ccccc1/C=C1\SC(=S)N(CCC(=O)Nc2nnc(C)s2)C1=O | ? | - | - | - | - | ?
O=C(NCc1ccccc1)c1cc(C2CCCCN2C(=O)c2ccc3c(c2)CCO3)on1 (stereo unspecified) | - | - | - | ? | - | ?
Cc1ccccc1C(=O)OCc1cnc(Cl)s1 | - | - | - | - | - | -
COc1ccc(C2C(C#N)=C(N)Oc3c2ccc2cccnc32)cc1OC (stereo unspecified) | - | - | ? | 2.6µM | 0.65µM | 3.3µM
Cc1c(NS(=O)(=O)c2cc(C(=O)NC(C)c3ccccc3)ccc2Cl)c(=O)n(-c2ccccc2)n1C (stereo unspecified) | - | - | - | - | - | ?
CCN1CCN(C(=O)c2cc3c(=O)n(C)c4ccccc4c3n2C)CC1 | - | - | - | - | - | -
CCCNC(=O)c1cc(S(=O)(=O)N2CCc3ccccc32)cn1C | ? | - | - | 18.4µM | - | 23.1µM
CCOc1c(CNCCNC(=O)c2nonc2N)cccc1OC | - | - | ? | - | - | ?
Cc1cccc(-c2nc(CSCC(=O)NCCc3ccc(Cl)cc3)c(C)o2)c1 | 13µM | - | . | ? | . | ?
O=C1Nc2ccccc2N(C(=O)c2c(F)cccc2F)C1c1nc2ccccc2[nH]1 (stereo unspecified) | . | . | - | - | ? | ?
CCc1ccccc1NC(=O)CSc1nc2c(oc3ccccc32)c(=O)n1-c1ccccc1 | - | - | . | 18.4µM | . | 23.1µM
Oc1ccc(/C=N/N2CCN(C3c4ccccc4-c4ccccc43)CC2)cc1O | - | - | - | 10.3µM | ? | 8.2µM
Cc1ccc(C)c(CNc2ccc(S(=O)(=O)N3CCCCC3)cc2)c1 | ? | - | - | 20.6µM | - | 14.6µM
CCOC(=O)c1ccc(NC(=O)c2nc[nH]c2C(=O)NCCCNC(=O)c2[nH]cnc2C(=O)Nc2ccc(C(=O)OCC)cc2)cc1 | ? | - | - | - | - | -
Cc1cccc(C(=O)N2CCCC(N3CCN(c4ccccc4)CC3)C2)n1 (stereo unspecified) | - | - | - | - | - | -
CCC(C)NC(=O)CSc1nnc(-c2ccc(Cl)cc2)n1N (stereo unspecified) | - | - | - | - | - | -
CCCCCNC(=O)c1ccc2c(c1)nc(C)n2-c1cccc(C)c1 | - | - | . | ? | . | 14.6µM
Nc1cc(N)[nH]c(=S)n1 | - | - | . | - | . | -
COc1ccc(OCCN2CCC(C(=O)NC(c3ccc(Cl)cc3)c3ncccc3C)CC2)cc1 (stereo unspecified) | ? | - | ? | ? | 21µM | 23µM
COc1ccc(Nc2c3c(nc4ccccc24)CCCC3)cc1OC | ? | - | ? | ? | ? | ?
S=C(NCCc1ccccc1)N/N=C/c1ccccc1Cl | ? | - | - | ? | - | ?
